Screening data as filed in PubChem.
The full list was thinned out, with hits kept by preference.
FECH block = inhibitors of human ferrochelatase, primary screen, biochemical, purified FECH, Ni-mesoporphyrin absorbance | Ferrochelatase, mitochondrial (Homo sapiens), P22830 | Ni-mesoporphyrin absorbance 550 nm | calls only at 10 µM (by protocol) | 20,000 compounds, 3.3% hits | AID 1671448, 2021;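 active means enzyme reaction rate more than 3 SD below the solvent-only control wells on the same plate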;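 further: lower slope than DMSO wells means FECH inhibition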
Target sequence (P22830 whole entry, looked up): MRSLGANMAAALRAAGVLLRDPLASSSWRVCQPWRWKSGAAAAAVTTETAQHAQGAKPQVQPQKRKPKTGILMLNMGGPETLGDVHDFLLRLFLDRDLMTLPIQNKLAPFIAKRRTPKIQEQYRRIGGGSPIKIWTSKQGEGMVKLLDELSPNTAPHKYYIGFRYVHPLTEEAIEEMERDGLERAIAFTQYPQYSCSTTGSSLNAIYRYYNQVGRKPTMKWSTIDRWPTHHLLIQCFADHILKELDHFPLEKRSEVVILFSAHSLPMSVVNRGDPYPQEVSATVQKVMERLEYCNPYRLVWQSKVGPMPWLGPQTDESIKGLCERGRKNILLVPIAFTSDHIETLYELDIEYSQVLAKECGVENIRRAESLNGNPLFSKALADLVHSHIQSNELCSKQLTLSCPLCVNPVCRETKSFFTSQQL
Each line names hits and unclear results; the compound was inactive in the other large screens.

CC(=O)NCCc1cn(-c2cccc(OC(C)C)c2)cn1	FECH block active
CCCc1nc2nc[nH]n2c(=O)c1NC(=O)Nc1ccc(C)cc1	none
CCc1nc2nc(C)[nH]n2c(=O)c1NC(=O)Nc1cc(C)ccc1OC	none
Cc1nccn1CCCN1CCCCC1c1ccccn1 (stereo not given)	none
CCc1c(C)nc2ncnn2c1Sc1ccc(NC(=O)C(C)(C)C)cc1	none
COc1ccc(C)cc1NC(=O)Cc1csc(NC(=O)Nc2cccc(Cl)c2)n1	none
Cc1ccc(NS(=O)(=O)c2cc(N3C(=O)CCS3(=O)=O)ccc2C)cc1C	none
CCCc1cc(Sc2ccc(NC(=O)Nc3cc(Cl)ccc3C)cc2)n2ncnc2n1	none
O=C(Nc1nc2n(n1)C(c1ccc(Cl)cc1)C=C(c1ccc(Cl)cc1)N2)c1cccs1 (stereo not given)	none
CCc1nc(-c2cc(S(N)(=O)=O)ccc2OC)no1	FECH block active
CCCc1c(C)nc2ncnn2c1Sc1ccc(NC(=O)c2ccccc2)cc1	none
Cc1ccc(Cn2c(CNS(=O)(=O)c3ccccc3)nc3cccnc32)cc1	none
CCCNCc1cc(=O)n2[nH]c(NCc3ccccc3)nc2n1	none
CC(=O)Nc1ccsc1C(=O)N1CCCC(N(C)Cc2ccccc2)C1 (stereo not given)	none
Cc1cccc(CN(C)Cc2cn[nH]c2-c2ccc(F)cc2)c1O	none
Cc1ccc(-c2cc(N3CCc4ccccc43)nc(C)n2)cc1	none
CN1CCN(C(=O)CN2C(=O)C3CCCCN3c3ccc(C(=O)N(C)C)cc32)CC1 (stereo not given)	none
CC/C=C\CCCN1CCC2(CC1)CNC(=O)C2	none
Cc1ccc(OCc2cc(=O)n3oc(C)cc3n2)c(NC(=O)c2ccc(Br)cc2)c1	none
Cc1cccc(OCCN2CCCCC2CO)c1C (stereo not given)	FECH block active
CC(Cc1ccccn1)NC(=O)c1cc(-c2ccncc2)nc2ccccc12 (stereo not given)	none
O=S(=O)(NCc1nc2cccnc2n1Cc1ccccc1Cl)c1ccc(Cl)cc1	none
COc1cccc(N2CCN(S(=O)(=O)c3cc(C(=O)N4CCCC4)cs3)CC2)c1	none
COc1ccc(CNc2nc3nc(CNc4ccc(C)c(C)c4)cc(=O)n3[nH]2)cc1	none
COCCn1cnnc1Cn1ccnc1-c1ccsc1	none
CCc1cc(C(C)NS(=O)(=O)NCc2ccccc2)on1 (stereo not given)	none
CNC(=O)c1ccc(Cn2c(=O)c3cc(OC)c(OC)cc3n(CC(=O)NC(C)C)c2=O)cc1	none
CCc1c(C)nc2ncnn2c1Sc1ccc(NC(=O)c2ccccc2C)cc1	FECH block active
Cc1cnc(NCCNC(=O)c2cccnc2)nc1N(C)C	FECH block active
CCc1ccc2c(c1)-c1ccccc1S(=O)(=O)N2CC(=O)N1CCN(c2ccccc2)CC1	none
Cc1ccc(CN2CCCN(CC(=O)Nc3c(C)cc(C)cc3C)S2(=O)=O)cc1	FECH block active
CC(Cn1cccn1)Nc1nccc(CCC(F)(F)F)n1 (stereo not given)	none
Cc1ccc(C)c(S(=O)(=O)N2CCN(c3cc(-c4ccc(F)cc4)ncn3)CC2)c1	none
COc1ccc(S(=O)(=O)NCCn2c(CCc3ccccc3)nc3cccnc32)cc1	none
Cn1ccc(NC(=O)CN2CCCC3(CC2)CNC(=O)O3)n1 (stereo not given)	none
CC(=O)NCCc1cn(-c2ccc3c(c2)CCCN3C(C)=O)cn1	none
CNC(=O)c1ccc(Cn2c(=O)c3cc(OC)c(OC)cc3n(CC(=O)NCC3CCCO3)c2=O)cc1 (stereo not given)	FECH block active
COc1ccccc1N1CCN(S(=O)(=O)c2cc(N3C(=O)CCS3(=O)=O)ccc2C)CC1	none
Cc1ccc(C)c(NC(=O)CN2CCCN(Cc3cccc(F)c3)S2(=O)=O)c1	none
CN1C[C@H](NC(=O)Cn2cnc3ccccc3c2=O)C[C@H]1CO	none
COc1ccc(Nc2cc(C)nc(N3CCN(S(=O)(=O)c4cc(C)ccc4OC)CC3)n2)cc1	none
CSc1ccc(-c2nc(CN3C[C@H](O)[C@@H](N4CCOCC4)C3)c(C)o2)cc1	none
CCc1ccc2c(c1)-c1ccccc1S(=O)(=O)N2CC(=O)Nc1ccc(NC(C)=O)cc1	none
Cc1cccc(CN2CCN(CC(=O)Nc3c(C)cccc3C)S2(=O)=O)c1	none
O=S(=O)(NCc1ccccc1)NCc1cnn2ccccc12	none
Cc1ccc(NS(=O)(=O)c2ccc(N)c(S(N)(=O)=O)c2)cc1Cl	none
O=C(CN1CCN(Cc2ccc(F)cc2Cl)S1(=O)=O)NCc1ccccc1Cl	FECH block active
Cc1cc2oc(=O)cc(C)c2cc1NC(=O)c1c(C)nc2ncccn12	none
O=C1CN(Cc2cccc(C(=O)Nc3ccc4ncccc4c3)c2)CCN1	none
O=C(CN1C(=O)COc2ccccc21)N1CCC(c2nc(-c3ccc(Cl)cc3)no2)CC1	none
O=C(c1csc(S(=O)(=O)NC2CC2)c1)N1CCCC1	none
CCOc1ccc(NC(=O)Nc2ccc(Sc3c(CC)c(C)nc4ncnn34)cc2)cc1	none
Cc1cc(C)cc(NC(=O)CN2C(=O)CN(C)C(=O)c3ccccc32)c1	none
CCOC(=O)c1cc2ccsc2n1CC(=O)Nc1cc(Cl)ccc1OC	none
CC(C)CNS(=O)(=O)c1ccc(N2C(=O)CCS2(=O)=O)cc1	none
CCOc1ncccc1C(=O)N(C)C(C)Cc1cc(C)ccn1 (stereo not given)	none
O=C(CN1CCN(Cc2ccc(F)cc2Cl)S1(=O)=O)Nc1ccc(F)c(Cl)c1	none
CCCc1c(C)nc2ncnn2c1Sc1ccc(NC(=O)c2ccccc2C)cc1	FECH block active
CCN(CC)S(=O)(=O)c1cc(N2C(=O)CCS2(=O)=O)ccc1C	none
O=C(CCN1CCCCCCC1)NCCCc1cccnc1	none
CCC1=NOC(Cn2cnc(-c3ccccc3)c2-c2cc(C)[nH]n2)C1 (stereo not given)	none
CN1CC(=O)N(CC(=O)Nc2ccc3c(c2)OCO3)c2ccccc2C1=O	FECH block active
Cc1ccc(C(C(=O)NCc2ccc(-c3noc(C)n3)cc2)N(C)C)cc1 (stereo not given)	none
CCN1CCN(C(=O)CN2c3ccc(Br)cc3-c3ccccc3S2(=O)=O)CC1	none
COc1ccc(N2CCN(CCCNC(=O)c3nc4ccccc4n(C)c3=O)CC2)cc1	none
CCC(=O)Nc1ccccc1-c1nnc(SCC(=O)Nc2ccc(Cl)c(Cl)c2)[nH]c1=O	none
Cc1ccccc1NCc1cc(=O)n2[nH]c(NCc3ccccc3)nc2n1	FECH block active
Cc1ccc(-n2ncc3c(-n4nc(C)cc4NC(=O)CCC4CCCC4)ncnc32)c(C)c1	none
Cc1ccc(C(C)NC(=O)CN2CCC(OCc3cccnc3)CC2)cc1 (stereo not given)	none
COc1ccc(CNc2nc3nc(CNc4ccccc4Cl)cc(=O)n3[nH]2)cc1	none
CCN1C(SCC(=O)Nc2cc(Cl)ccc2OC)=NS(=O)(=O)c2ccccc21	none
O=C1CCS(=O)(=O)N1c1ccc(S(=O)(=O)NC2CCCCC2)cc1	none
Cc1cnc(CN(C)C(=O)c2ccc(OCC(=O)N3CCCCC3)cc2)[nH]1	FECH block active
COC(=O)c1cc(S(=O)(=O)N2CCCC2C(=O)Nc2cccc(C)n2)cn1C (stereo not given)	none
Cc1ccc(Cn2c(CCNC(=O)Nc3cccc(Cl)c3C)nc3cccnc32)cc1	none
O=C(CCN1CCC(OCc2cccnc2)CC1)NC1CCCCCC1	FECH block active
CCN1C(SCC(=O)Nc2ccc(F)c(Cl)c2)=NS(=O)(=O)c2ccccc21	FECH block active
O=C1CC2(CCN(CCc3ccccc3)CC2)CN1	FECH block active
Cc1ccc(-c2cn[nH]c2C2CCCN(C(=O)C3(Cn4ccnc4)CC3)C2)cc1 (stereo not given)	none
NC1(C(=O)O)CCN(Cc2ccc(OCC(=O)N3CCCCC3)cc2)C1 (stereo not given)	none
